This is an account of results in the supplement of paper PMC6555819.

One assay has as its system RXRa DBDmut IVT, anti-RXR (DBD mutation: RXRa K156A/R161A, NR concentration 90 nM). The assay can be described thus: PBM binding z-score (relative to random genomic background probes); higher = stronger binding; sequences stand for … in GC…GCGATTGACAGCGTAGAATGAAGG
In a few lines:
(§1)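 Probes were double-stranded and carried 34-nt variable regions with direct-repeat seeds, single-nucleotide variants, half-site ablations and random human genomic background sequences, printed on custom Agilent 4×180K protein-binding microarrays. Arrays were incubated 1 h with ligand-free nuclear receptor dimers in PBS pH 7.4, 2% milk, 0.02% Triton X-100, 1 mM DTT, 0.2 mg/mL BSA and 0.4 mg/ml salmon testes DNA. Antibodies against each partner (one per run) detected binding, and scanned fluorescence was regression-normalized. Binding z-scores use the random background probes as reference.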
In the case of CTCGAAAGGTCGGTTGAGGTGAGAATACGGATAA, the PBM binding z-score turned out to be 0.839.
Same read-out and setting: next, TCTGCTAGGTCAGCTGGTCAGCTAACGAGCTGCC: 0.17; GCTTGTAGATCATGGTTAAGAAAGACTAAGCTAA: 0.0641; TCTGCTAGGTCAGTTTGTCAGCTAACGAGCTGCC: 0.8.
The same measure, in the same setting: next, TCATATAGGTAAATGCTAGTTGAAAGTCCGATCT: 1.59; TCTCGGAGGACACGTAAGGTCAGAGCTCGACATC: 1.11; ATGTCTAGGTAAAGATAGTTCAGTGAATGCAAAT: -0.0644.
In turn, TATACAGGGTCAAAGTCCAGAGTACGAATGTCGA showed a PBM binding z-score of 3.86.
Same read-out and setting: next, GGAACCAGGGCAAGTTGATAGCAGAGTTTGATGG: 1.85; CCTAGCAGGCCAGGGTCACTGAAGCATTTCGCTT: 0.172; CGTCCAAGGTCAATGCTAGGACAGTGAAAGCATT: 3.01.
As for CCTACTGGGCCATTCATAGGTCATTGATCATATG, the PBM binding z-score stood at 0.112.
With CGAACTAGGTGATCCAGGACAGTGAATACATTGA, the PBM binding z-score was found to be 0.07.
As for ACTAGCAGGTCAAGTTTGGGTCACTCAAACAAAG, the PBM binding z-score is 2.25.
The same measure, in the same setting: next, TCTCGTAGATCAAGCAGGTTAAGAAAGCCTGAGT: 0.598.
As for GCTGCTAGGTCAGTTTGGTCAGCTAACGGGTACG, the PBM binding z-score amounted to 0.863.
The sequence CCTACTGGGCCATCAGATCATTGATATCAACGTT registered a PBM binding z-score of 0.0432.
Same read-out and setting: as for CCGAGTGGGGCAGAAAGGTTACCATACCATCCGG, the figure is -0.568; as for AGTCAAAGTTCACTAGGTAACCTAAGATTCAGCT, 4.32.
On the same count and under the same terms, next, TCTAGCAGGCCCGAGGGTCACTCAAGAGGTACGG: 0.126; TCGACTAGGTTACCAATGGGGCATTCAGCTTTCT: 1.07; GCGACTGGGGCATCAGCAGGTTAGCATAACTTAA: -0.821.
As to TTACCAAGGTGAGCTGAGCTCGTTGATCCAACTC, the PBM binding z-score is -0.78.
Consider AGAACGAGGGCAATAAGTTGATAGCACGGGTGGC, for which the PBM binding z-score is 1.9.
On the same count and under the same terms, next, CGTCAAAGATCAACTAAGGTAACGTAAAGCACGC: 0.338; AGAACGAGGGCAAGCTGAGTTGATAGCAGAGTAG: 2.1; TTACCAAGGTGAAGGGTCGTTGATGCACGCCTTG: 0.00143.
In the case of CCGACTGGGGCAGAACGGTTACCATACCATCCGG, the PBM binding z-score is -1.04.
Same read-out and setting: next, TCATATAGGTGAATGCTAGGTGAAAGTCCGATCT: 1.39; TGGCCTAGGTCATTGGGCCAGTATAGTACGCATC: 0.818.
Same read-out and setting: next, TCTTGTAGGTCAAGCAGGTTAAGAAAGCCTGAGT: 1.7; ATCGAAAGGTCGAGGTGATTATAGAGAAAGGGAA: 0.927; CGAACGAGGGCATGGGTTGATAGCAAATGCCGAT: 1.93.
Regarding TTATATAGGTAAACAGGTGAAAGTCCGTAAGTTA, the PBM binding z-score is 0.156.
CCTACTGGGCCAAAAAGGTCATTGAGGCCGATAA gave a PBM binding z-score of 0.821.
Same read-out and setting: next, CCTACTGGGCCAAAGGTCATTCATTCCAATGCTC: 1.65.
The sequence TAGCCTACGTCAGATCGGGCCAGTATACGCTATA gave a PBM binding z-score of -0.801.
The same measure, in the same setting: as for ATCTCTAGGAAACAAGTTCAGTGAAAGAGAGGAC, the figure is 0.688.
CCAACTAGGTCAGAACAGGACAGTGAAGGATGAT: the PBM binding z-score came to 1.3.
Still for that read-out and setting: as for CCGACTGCGGCATAAGGTTACCATAAGCCAGCCC, the figure is 0.104.

A further assay deals with RXRa homodimer (NR concentration 180 nM). The assay is described as above. In a few lines: as §1
Sequence CTCGAAAGGTCGGTTGAGGTGAGAATACGGATAA displayed a PBM binding z-score of 2.33.
The same measure, in the same setting: as for TCTGCTAGGTCAGCTGGTCAGCTAACGAGCTGCC, the figure is 1.51.
Still for that read-out and setting: as for GCTTGTAGATCATGGTTAAGAAAGACTAAGCTAA, the figure is -0.538; as for TCTGCTAGGTCAGTTTGTCAGCTAACGAGCTGCC, 0.666; as for TCATATAGGTAAATGCTAGTTGAAAGTCCGATCT, 0.682.
On the same count and under the same terms, next, TCTCGGAGGACACGTAAGGTCAGAGCTCGACATC: 2.47.
For the sequence ATGTCTAGGTAAAGATAGTTCAGTGAATGCAAAT, the PBM binding z-score is 0.151.
On the same count and under the same terms, next, TATACAGGGTCAAAGTCCAGAGTACGAATGTCGA: 6.73; GGAACCAGGGCAAGTTGATAGCAGAGTTTGATGG: 0.254.
In turn, CCTAGCAGGCCAGGGTCACTGAAGCATTTCGCTT returned a PBM binding z-score of 3.86.
Same read-out and setting: next, CGTCCAAGGTCAATGCTAGGACAGTGAAAGCATT: 4.3; CCTACTGGGCCATTCATAGGTCATTGATCATATG: 1.56; CGAACTAGGTGATCCAGGACAGTGAATACATTGA: 0.363.
Still for that read-out and setting: next, ACTAGCAGGTCAAGTTTGGGTCACTCAAACAAAG: 4.85; TCTCGTAGATCAAGCAGGTTAAGAAAGCCTGAGT: -0.0292.
Same read-out and setting: next, GCTGCTAGGTCAGTTTGGTCAGCTAACGGGTACG: 0.8.
CCTACTGGGCCATCAGATCATTGATATCAACGTT yielded a PBM binding z-score of -0.148.
On to CCGAGTGGGGCAGAAAGGTTACCATACCATCCGG, for which the PBM binding z-score is 1.76.
Same read-out and setting: next, AGTCAAAGTTCACTAGGTAACCTAAGATTCAGCT: 4.04; TCTAGCAGGCCCGAGGGTCACTCAAGAGGTACGG: 2.42; TCGACTAGGTTACCAATGGGGCATTCAGCTTTCT: 0.661.
On the same count and under the same terms, next, GCGACTGGGGCATCAGCAGGTTAGCATAACTTAA: 0.0592.
The same measure, in the same setting: next, TTACCAAGGTGAGCTGAGCTCGTTGATCCAACTC: 0.0974; AGAACGAGGGCAATAAGTTGATAGCACGGGTGGC: 0.767.
The sequence CGTCAAAGATCAACTAAGGTAACGTAAAGCACGC showed a PBM binding z-score of 0.921.
Same read-out and setting: next, AGAACGAGGGCAAGCTGAGTTGATAGCAGAGTAG: 0.964; TTACCAAGGTGAAGGGTCGTTGATGCACGCCTTG: 3.13; CCGACTGGGGCAGAACGGTTACCATACCATCCGG: -0.293.
Same read-out and setting: next, TCATATAGGTGAATGCTAGGTGAAAGTCCGATCT: 0.992; TGGCCTAGGTCATTGGGCCAGTATAGTACGCATC: 2.68; TCTTGTAGGTCAAGCAGGTTAAGAAAGCCTGAGT: 4.02.
The same measure, in the same setting: as for ATCGAAAGGTCGAGGTGATTATAGAGAAAGGGAA, the figure is 4.29; as for CGAACGAGGGCATGGGTTGATAGCAAATGCCGAT, 1.26; as for TTATATAGGTAAACAGGTGAAAGTCCGTAAGTTA, 0.949.
Sequence CCTACTGGGCCAAAAAGGTCATTGAGGCCGATAA came in with a PBM binding z-score of 4.63.
As to CCTACTGGGCCAAAGGTCATTCATTCCAATGCTC, the PBM binding z-score came to 6.93.
Still for that read-out and setting: next, TAGCCTACGTCAGATCGGGCCAGTATACGCTATA: -0.569; ATCTCTAGGAAACAAGTTCAGTGAAAGAGAGGAC: 0.725.
Still for that read-out and setting: next, CCAACTAGGTCAGAACAGGACAGTGAAGGATGAT: 1.22; CCGACTGCGGCATAAGGTTACCATAAGCCAGCCC: 0.766.
